Pol iota inh: DNA polymerase iota (human) inhibition | 390,000 tested, 1% active | Pol iota fluorescent replication assay, 10 min | Q9UNA4 | Potency, µM (top dose mostly 115 µM), inactives show at the top dose activity, negative = inhibition, usual class: inhibitors
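Pol iota at 10 nM preincubated 15 min with compounds at room temperature; reaction started with fluorescent substrate, 50 nM final. Fluorescence read kinetically at 0 and 10 min; buffer-only wells as negative control.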
WRN inhibitor: inhibitors of human WRN helicase | Q14191 | 360,000 tested, 0.46% active | WRN helicase unwinding, fluorescent forked duplex, kinetic | AID 651768 | Potency, µM (highest dose often 114 µM), without a hit: at the highest dose activity change, negative = inhibition, actives largely listed as inhibitors; also: % is scaled to controls: 0 for no effect and ±100 for the full control effect; nearly all actives have a fitted effect of over 55% in size
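Kinetic red-fluorescence monitoring (525/598 nm) tracks WRN helicase activity after 100 nM fluorophore-quencher forked duplex and 2 mM ATP are added to 20 nM enzyme pretreated 15 min at room temperature with compound.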
Pol eta inh: inhibitors of human DNA polymerase eta | Q9Y253 | recombinant Pol eta, fluorescent DNA replication assay | Potency, µM (top dose mostly 114 µM), inactives show at the top dose activity change, negative = inhibition, hits mostly inhibitors | 390,000 tested, 1.2% active | AID 588591; also: % is scaled to controls: 0 for no effect and ±100 for the full control effect
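Pol eta (10 nM) was preincubated with compounds for 15 min at room temperature, after which fluorescent replication substrate (50 nM final) was added to start the reaction. Fluorescence was read kinetically at 0 and 10 min.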
POLK inh: inhibitors of human DNA polymerase kappa; purified Pol kappa, fluorescent DNA synthesis assay, 10 min; Q9UBT6; 400,000 tested, 0.53% active; Potency, µM (highest dose often 107 µM), inactives show top-dose activity, negative = inhibition, usual class: inhibitors; also: % is scaled to controls: 0 for no effect and ±100 for the full control effect
Target sequence (Q9UBT6 whole entry, looked up): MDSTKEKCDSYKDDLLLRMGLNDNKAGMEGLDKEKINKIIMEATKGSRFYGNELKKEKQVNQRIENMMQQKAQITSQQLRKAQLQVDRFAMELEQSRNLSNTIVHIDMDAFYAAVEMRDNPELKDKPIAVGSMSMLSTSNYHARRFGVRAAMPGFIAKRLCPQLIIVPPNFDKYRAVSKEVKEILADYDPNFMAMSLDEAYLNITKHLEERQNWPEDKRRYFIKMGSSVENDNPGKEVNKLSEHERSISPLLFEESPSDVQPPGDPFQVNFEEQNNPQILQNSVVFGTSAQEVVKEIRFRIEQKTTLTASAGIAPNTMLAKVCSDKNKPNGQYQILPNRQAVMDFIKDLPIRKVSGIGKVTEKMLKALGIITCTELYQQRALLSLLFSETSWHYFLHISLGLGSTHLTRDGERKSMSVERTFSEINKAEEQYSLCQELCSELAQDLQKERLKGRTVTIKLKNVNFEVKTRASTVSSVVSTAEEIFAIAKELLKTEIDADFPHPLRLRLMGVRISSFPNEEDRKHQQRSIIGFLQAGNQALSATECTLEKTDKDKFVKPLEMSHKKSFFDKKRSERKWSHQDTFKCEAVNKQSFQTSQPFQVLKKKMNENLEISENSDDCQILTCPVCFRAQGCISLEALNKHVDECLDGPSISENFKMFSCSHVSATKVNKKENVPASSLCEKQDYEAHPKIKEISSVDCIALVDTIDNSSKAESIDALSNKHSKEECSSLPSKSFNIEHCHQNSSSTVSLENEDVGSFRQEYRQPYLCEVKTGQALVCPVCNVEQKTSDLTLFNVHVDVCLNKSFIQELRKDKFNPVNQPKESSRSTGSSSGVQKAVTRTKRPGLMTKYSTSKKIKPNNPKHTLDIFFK
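Activity was followed as the change in fluorescence between reads at 0 and 10 min after starting the reaction with 50 nM substrate. Beforehand, 10 nM polymerase had been preincubated with compound for 15 min at room temperature.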
POLB inh: DNA polymerase beta (human) inhibition; P06746; Pol beta primer extension/strand displacement, fluorescence kinetic; Potency, µM (highest dose often 114 µM), without a hit: at the highest dose activity change, negative = inhibition, actives largely listed as inhibitors; 340,000 tested, 1.3% active; also: % is scaled to controls: 0 for no effect and ±100 for the full control effect
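Curves were derived by four-parameter Hill fits of normalized qHTS data. The kinetic fluorescent primer-extension read was taken at 0 and 10 min after 50 nM substrate, following a 15 min room-temperature preincubation of 10 nM enzyme with compounds.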
FEN1 inh: blocks human flap endonuclease 1 | 390,000 tested, 0.35% active | Recombinant FEN1 flap cleavage, fluorescence, 15 min | P39748 | Potency, µM (series often up to 114 µM), for inactives: at the highest dose activity change, negative = inhibition, hits mostly inhibitors; also: % is scaled to controls: 0 for no effect and ±100 for the full control effect; nearly all actives have a fitted effect of over 65% in size
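With each library titrated from low to high concentration, compounds met 10 nM FEN1 for 15 min at room temperature before 50 nM substrate was added; readings at 0 and 15 min fed four-parameter Hill curve fits.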
An asterisk follows results filed as active; ? = inconclusive; · = no result shown; ! = a repeat was not active; [ ] = remark or other dose. In the library only some 2.4% were active in any assay of this set; here they are far more common. Calls follow the shape of the dose curve; as a rule, active = well fitted curve in the direction sought with a large enough effect; inconclusive = small, poorly fitted or top-dose-only effect, or another doubt; inactive = no such curve, though single readings can be large; an effect the other way counts as inactive or inconclusive. Potency is read from the fitted curve at half-maximal effect.

SMILES	Pol iota inh	WRN inhibitor	Pol eta inh	POLK inh	POLB inh	FEN1 inh
O=C(Oc1ccccc1F)c1nc(SCc2ccccc2F)ncc1Cl	2.3%	·	-12.9%	0.2%	40.0%	-11.4%
COc1ccc(NC(=O)CCCn2nc(C)c3c(C)n(-c4ccccc4)nc3c2=O)cc1OC	28.0%	-5.0%	-9.7%	0.0%	9.2%	-3.9%
COc1ccc(NC(=O)CCCn2cnc3ccccc3c2=O)c(OC)c1	-19.4%	7.2%	-14.5%	-5.5%	24.3%	5.5%
Cc1c(Cl)ccc2sc(NC(=O)c3ccc(S(=O)(=O)N4CCCc5ccccc54)cc3)nc12	21.4%	·	-12.1%	-1.5%[60.1 µM]	?	0.5%
CCOC(=O)C1CCN(C(=O)CCc2nnc3ccc(N4CCC(C)CC4)nn23)CC1	33.8%	4.6%	-11.1%	5.7%	38.5%	6.9%
CCOC(=O)CSc1nc2sc(C(=O)O)c(C)c2c(=O)[nH]1	13.7%	0.0%	-19.9%	2.5%	-1.2%	-2.4%
CCc1nnc(NC(=O)CSc2ccc(-c3nc4ccccc4[nH]3)cn2)s1	?	-25.2%	?	-32.2%	35.5µM*	-8.8%
CC(=O)c1cccc(NC(=O)Cn2c(=O)oc3cc(S(=O)(=O)N4CCCC4)ccc32)c1	?	-2.1%	-0.4%	-20.3%	31.6µM*!	1.6%
CCSc1cc(N2CCCC2)nc(-c2ccc(C)cc2)n1	?	0.4%	3.8%	?	0.3%	89.1µM*
O=C(COc1ccc(/C=N/NC(=O)c2ccncc2)cc1)Nc1ccc([N+](=O)[O-])cc1	-9.9%	8.8%[57.1 µM]	-5.8%	-2.0%	23.5%	-13.9%
CC(=O)Oc1cc(O)c2c(=O)c(OC(C)=O)c(-c3ccc(OC(C)=O)c(OC(C)=O)c3)oc2c1	8.91µM*	?	2.82µM*	7.08µM*	·	2.82µM*
O=C(C[N+]12CN3CN(CN(C3)C1)C2)c1ccc(Br)cc1	-6.7%	·	·	-16.6%	·	3.3%
Fc1ccc(NCc2ccccc2-c2nnc(-c3ccccc3Cl)o2)cc1Cl	50.1%	·	-24.5%	-4.7%	4.4%	5.3%
S=c1[nH]nc(COc2ccccc2)n1/N=C/C=C/c1ccco1	?	-34.8%	28.2µM*	?	20µM*	-33.9%
Cc1occc1C(=O)NCc1ccccc1	-0.3%	9.7%	-15.0%	-6.7%	0.3%	-4.1%
CNC(=O)COC(=O)c1c2c(nc3ccccc13)CCC2	8.91µM*	-17.2%[57.1 µM]	25.1µM*	?	20µM*	?
O=C(N/N=C/c1ccccn1)c1sc2ccccc2c1Cl	-7.3%	?	?	-33.0%	44.7µM*	?
N/C(=N\OC(=O)c1ccc(Cl)cc1Cl)c1ccccn1	-1.4%	-0.1%	-9.9%	-28.0%	-11.6%	-5.7%
CC1=C(C(=O)Nc2ccc(C)cc2C)C(c2ccccc2C)n2ncnc2N1 (centres undefined)	2.0%	·	-6.4%	-4.4%[60.1 µM]	40.4%	-10.3%
NC(=O)C1CN(S(=O)(=O)c2ccc(Cl)cc2F)c2ccccc2O1 (centres undefined)	10.4%	7.1%	-19.6%	1.8%	63.1µM*	-15.5%
CCOc1ccccc1N1CCN(S(=O)(=O)c2ccc3c4c(cccc24)C(=O)N3)CC1	14.1µM*	?	79.4µM*	44.7µM*	?	?
Cc1ccc(NS(=O)(=O)c2cccc(C(=O)OCC(=O)NCc3ccco3)c2)cc1	?	-0.5%[11.6 µM]	?	?	-12.9%	-6.5%
Cc1nnc(Sc2cc(C(=O)NCc3ccco3)c3ccccc3n2)s1	?	9.3%	?	-12.0%	22.4µM*	-10.1%
CCNc1ncnc2c1nnn2C	-0.4%	·	-2.8%	-8.3%[60.1 µM]	16.2%	-8.6%
CCN(CC)c1ccc(/C=C2\C(=O)N(c3nnc(C)c(=O)[nH]3)N=C2C)cc1	3.16µM*	-11.6%[11.6 µM]	?	-4.0%	39.2%	-9.9%
SMILES	Pol iota inh	WRN inhibitor	Pol eta inh	POLK inh	POLB inh	FEN1 inh
Cn1c(=O)[nH]c(=O)c2c1nc1n2CCN1c1ccccc1	79.4µM*	·	-2.3%	?	7.5%	-0.3%
CC1(C)C(=O)Nc2ccccc2N1C(=O)COC(=O)c1cc(Cl)cc(Cl)c1	?	-20.3%	-16.4%	-6.1%	·	-9.0%
COc1cccc(N2CCN(C(=O)CCS(=O)(=O)c3ccc4c(c3)oc(=O)n4C)CC2)c1	70.8µM*	-13.6%	?	?	?	-4.0%
Cc1cc(=O)[nH]c(N/N=C/c2ccco2)n1	12.2%	-10.5%	-5.0%	-5.9%	-15.9%	8.4%
Cc1ccc(S(=O)(=O)ON2C(=O)c3ccccc3C2=O)c(C)c1	111.9%	44.7µM*	-18.5%	1.9%	3.5%[57.1 µM]	?
CCNC(=O)c1ccc(CSc2ccc(Cl)cc2)cc1	79.4µM*	0.7%	-2.4%	4.0%	18.6%	-0.3%
O=C(NNC(=O)c1ccc2ccccc2c1)Nc1ccc(F)cc1	?	2.1%	-15.2%	-3.5%	44.7µM*	-5.0%
O=C(O)CN1C(=O)/C(=C\c2cccc(OCc3ccccc3F)c2)SC1=S	?	-16.1%[57.1 µM]	?	-11.7%	8.9%	-9.9%
O=C(O)c1ccc(-c2nc(-c3ccc(Cl)c(Cl)c3)cs2)cc1	-5.3%	9.9%	-14.8%	10.8%	10.3%	-4.5%
COc1ccc(/C=C2\SC(=S)N(CCCC(=O)Nc3ccc(O)cc3)C2=O)cc1	6.8%	-6.6%	16.7%	8.3%	-0.8%	6.0%
CCOC(=O)c1cccc(-n2cccc2/C=C2\NC(=O)N(CC(=O)O)C2=O)c1	41.3%	·	-14.6%	-1.8%	·	4.2%
CCCC(=O)OCCNc1cc(Sc2nc3ccccc3[nH]2)c2nonc2c1[N+](=O)[O-]	?	39.8µM*	?	-13.5%	6.0%	?
Cc1nc2ccc(C(=O)N/N=C/c3ccccc3O)cc2[nH]1	?	-12.3%	-15.0%	-30.0%	20µM*	-17.2%
COCCNC(=O)c1ccc2c(=O)n(CCOC)c(SCC(=O)c3c[nH]c4ccccc34)nc2c1	12.9%	·	-6.1%	-10.1%	-13.5%	-1.3%
CCOC(=O)C(CC)Sc1ccc2nnc(CCNS(=O)(=O)c3ccc(C)cc3)n2n1 (centres undefined)	33.8%	·	-20.4%	-4.5%	-1.5%	-1.5%
Cc1cc(S(=O)(=O)N2CCOCC2)ccc1OCC(=O)NCc1ccco1	40.9%	-3.2%[57.1 µM]	-1.6%	-11.8%	-1.1%	1.3%
CC/C=C\[C@H](O)[C@H](O)C1=C(C)C(=O)[C@]2(O1)C(=O)N[C@@](OC)(C(=O)c1ccccc1)C2O (some centres undefined)	?	-0.1%	0.8%	?	35.5µM*	0.4%
Cc1ccc(C2=NN=C(NC(=O)CSc3nnc4c5ccccc5n(C)c4n3)SC2)cc1	-17.0%	-16.2%	?	-6.5%	35.5µM*	2.9%
Cc1ccc(S(=O)(=O)/N=C2\C=C(NS(=O)(=O)c3ccccc3)C(=O)c3ccccc32)c(C)c1	?	-22.2%	-2.7%	-8.5%	·	-2.0%
CC1S/C(=C(\C#N)C(=O)NCc2ccco2)N(Cc2ccco2)C1=O (centres undefined)	22.4µM*	?	?	89.1µM*	25.2%	-2.4%
C=C/C(C)=C/[C@@]1(C)SC(=O)C(C)=C1O	?	·	14.1µM*	·	25.1µM*	·
Cc1cccc(OCC(=O)NCC(=O)N=Nc2c(O)[nH]c3ccc([N+](=O)[O-])cc23)c1	56.6%	-4.9%	?	-9.6%	44.7µM*	0.9%

Assay outcomes deposited in PubChem BioAssay by National Center for Advancing Translational Sciences (NCATS).
